# Compound activity (PubChem)
# Vif-APOBEC3G blk: Vif-A3G binding inhibition | Q9HC16 | HeLa A3G-eYFP + Vif (tagged APOBEC3G with the HIV-1 protein that degrades it), YFP fluorescence, overnight | Potency, µM (highest dose often 46.1 µM), for the others: at the highest dose activity, negative = active, most hits filed as inhibitors | 410,000 compounds, 0.076% hits; further: potency means the concentration at half of the fitted maximal effect; on the % scale 0 is the no-effect control and ±100 the full control effect; nearly all actives have a fitted effect of over 60% in size
# Target sequence (Q9HC16 whole entry, looked up): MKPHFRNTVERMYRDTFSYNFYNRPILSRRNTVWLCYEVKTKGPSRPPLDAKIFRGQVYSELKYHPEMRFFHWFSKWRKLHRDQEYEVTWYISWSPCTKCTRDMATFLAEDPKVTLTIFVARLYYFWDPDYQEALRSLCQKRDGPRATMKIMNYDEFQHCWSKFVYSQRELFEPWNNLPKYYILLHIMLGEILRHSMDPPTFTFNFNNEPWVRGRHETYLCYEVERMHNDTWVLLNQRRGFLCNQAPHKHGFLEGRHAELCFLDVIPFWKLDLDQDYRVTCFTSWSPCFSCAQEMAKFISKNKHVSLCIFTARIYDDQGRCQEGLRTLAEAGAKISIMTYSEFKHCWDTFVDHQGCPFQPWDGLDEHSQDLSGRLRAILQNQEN
#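 HeLa cells stably expressing Vif and C-terminally eYFP-tagged A3G, seeded overnight at 37 deg C, then exposed to compound by pintool overnight at 37 deg C. Rise in yellow fluorescence (Ex 488/Em 500-530, Acumen) marks blocked Vif-driven A3G degradation.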
# Vif-APOBEC3F blk: Vif-A3F binding inhibition. HeLa A3F-eYFP + Vif (tagged APOBEC3F with the HIV-1 protein that degrades it), YFP fluorescence increase. Potency, µM (top dose mostly 46.1 µM), inactives show at the top dose activity, negative = active. 390,000 compounds, 0.2% hits. AID 602313; further: potency means the concentration at half of the fitted maximal effect; % of control where 0% means no effect; nearly all actives have a fitted effect of over 65% in size
#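 HeLa cells stably expressing A3F-eYFP plus Vif, plated and incubated overnight at 37 deg C, then exposed to compounds overnight at 37 deg C. Blocked degradation read as raised yellow fluorescence (Ex 488/Em 500-530).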
# IL-1B inflam inh: inflammasome signaling inhibition, IL-1 beta readout. AID 743279. activity change, % at 57.5 µM. 360,000 compounds, 4.7% hits. THP-1 LPS/ATP IL-1B secretion, AlphaLISA, 16 h; hits give low values; in the data active means activity change below about -50%; inconclusive means mostly about -30% to -49%; further: on the % scale 0 is the no-effect control and ±100 the full control effect
#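 THP-1 cells pretreated 1 hr with compounds (up to 57.5 uM final), then stimulated with LPS (250 ng/mL final) plus ATP (1.25 mM final); secreted IL-1B measured by AlphaLISA after 16 hr, decreased signal indicating inhibition.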
# MCF10A rereplic: DNA re-replication induction in MCF 10a cells. MCF 10A DNA re-replication, Hoechst nuclear intensity, 48 h. Potency, µM (doses to about 46.1 µM), inactives show top-dose activity, positive = re-replication, actives largely listed as activators. 350,000 compounds, 2.9% hits. AID 624296; further: potency means the concentration at half of the fitted maximal effect; % of control where 0% means no effect; nearly all actives have a fitted effect of over 50% in size
# Giardia kill: Giardia lamblia killing | Giardia lamblia trophozoite viability | activity change, % at 7.66 µM, hits read low | 340,000 compounds, 0.15% hits | AID 540267; in the data active means activity change below about -80%; inconclusive means between about -30% and that limit;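 further: parasites exposed to compound for two days anaerobically before the ATP read; on the % scale 0 is the no-effect control and ±100 the full control effect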
#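 Trophozoites 100 cells/well + cpd; 48 hrs, 37 deg C, anaerobic. ATPLite 1-Step added, 15-30 min RT, luminescence read (ATP-based viability).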
# SW480 rereplic: induces DNA re-replication in SW480 colon adenocarcinoma cells; SW480 DNA re-replication, Hoechst DNA content imaging, 48 h; 340,000 compounds, 1.8% hits; Potency, µM (doses to about 46.1 µM), for the others: at the highest dose re-replication activation, usual class: activators; further: potency means the concentration at half of the fitted maximal effect; % of control where 0% means no effect; nearly all actives have a fitted effect of over 55% in size
#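 Per well, 250 cells were exposed to pinned compound for 48 hr. Nuclear DNA was visualised with Hoechst (40 min, 37 C) and total object intensity recorded by fluorescence scanning.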
# * marks the source's active call; other numbers are inactive results; ? = inconclusive; . = no result shown. Only some compounds are listed: those with a hit (about 6.9% of all), similar ones and a draw of the others. Unless noted, the call rests on the fitted dose curve; in most records, active means well fitted curve in the direction sought with a large enough effect; inconclusive means small, poorly fitted or top-dose-only effect, or another doubt; inactive means no such curve, though single readings can be large; an effect the other way counts as inactive or inconclusive.
SMILES,Vif-APOBEC3G blk,Vif-APOBEC3F blk,IL-1B inflam inh,MCF10A rereplic,Giardia kill,SW480 rereplic
Cc1oc(-c2ccccc2Cl)nc1CS(=O)CC(=O)N1CCN(c2cccc(C(F)(F)F)c2)CC1 (centres undefined),-12%,1%,.,.,.,.
CCOC(=O)CSC1=C(C#N)C(c2ccc(OC)cc2)C2=C(CC(C)(C)CC2=O)N1 (centres undefined),-8%,-3%,26,?,2,?
COc1ccc(-n2c(=O)c3c4c(sc3n(Cc3ccc(F)cc3)c2=O)CN(C(C)=O)CC4)c(OC)c1,10%,8%,.,.,.,.
O=C(Nc1cccc(S(=O)(=O)NC2=NCCCCC2)c1)c1cc(-c2ccco2)nc2ccccc12,?,?,5,16µM*,12,?
Cc1nn(C)cc1C(=O)/C=C/c1ccc([N+](=O)[O-])cc1,1%,2%,-99*,?,-6,?
CC(C)(C)OC(=O)N1CCC(c2c(C(=O)N3CCC(c4ccccc4)C3)cnn2-c2cccc(Cl)c2)CC1 (centres undefined),5%,-7%,.,.,.,.
CCN(CC)CCCNc1nc2ccccc2c2nc(-c3ccncc3)nn12,4%,1%,-102*,?,-28,?
Cc1cc(C)cc(NC(=O)CSc2ccc(-c3cccs3)nn2)c1,5%,2%,-72*,11%,-4,17%
COc1ccccc1C1=NNC(=NCc2ccccc2)SC1,0%,-11%,?,1%,3,-6%
CN(C)c1ccc(/C=C/c2ccnc3ccc([N+](=O)[O-])cc23)cc1,1%,.,.,.,.,.
COc1ccc(OC)c(-c2noc(CSc3nnc(-c4ccccc4)n3-c3ccccc3)n2)c1,0%,0%,.,.,.,.
COC(=O)CSc1nc(N)c2c3c(sc2n1)C(c1ccccc1)SC(c1ccccc1)C3 (centres undefined),-5%,-18%,-100*,?,-21,-2%
CN(C)c1ccc(C2C=C(c3ccccc3)Nc3nnnn32)cc1 (centres undefined),?,25µM*,.,.,.,.
O=C(N=Nc1c(O)[nH]c2ccccc12)c1ccc2c(c1)OCO2,4%,-5%,-15,-2%,-82*,-7%
COc1cccc(-c2nnc(NC(=O)c3ccc(Cl)s3)o2)c1,-7%,-8%,35,6.5µM*,9,25%
CCOc1ccc2c(c1)sc(N)[n+]2Cc1cc(C)cc2cccnc12,?,?,-92*,8.2µM*,13,4.6µM*
Cc1ccc(S(=O)(=O)N2CCOCC2)cc1NC(=O)C(c1ccc(Cl)cc1)C(C)C (centres undefined),0%,6%,-58*,8%,41,7%
COc1ccc(/C=N/NC(=O)c2cccnc2)cc1CN1CCOCC1,1%,-1%,49,1%,0,-10%
CCc1cccc(NC(=O)C2CCCN(c3ncnc4c3nc3n4CCCCC3)C2)c1 (centres undefined),3%,-9%,-54*,?,26,-5%
O=C1OCCN1C(=O)[C@H]1[C@H](c2ccccc2)C(c2cccc(Cl)c2)=NN1c1ccc(Br)cc1,1%,5%,0,?,-19,2.1µM*
O=C(C1=C(O)C(=O)N(CC2CCCO2)C1c1cccc(O)c1)c1ccco1 (centres undefined),0%,4%,11,0%,9,-7%
CCOc1cc(NC(=O)CCl)c(OCC)cc1NC(=O)CCl,1%,-14%,-81*,6.5µM*,37,3.3µM*
O=C(O)/C=C/c1cn(-c2ccccc2)nc1-c1ccc(-c2ccc([N+](=O)[O-])cc2)o1,1%,4%,-7,3.3µM*,3,?
Cc1ccc(N(C(=O)c2cccc(C)c2)S(=O)(=O)c2ccc(Cl)cc2)cc1,-16%,1%,.,.,.,.
C/C=C(\C)C(=O)OC1CC(C)(C)C[C@H]2C3=CC[C@@H]4[C@@]5(C)CCC(O[C@@H]6O[C@@H](C(=O)O)[C@@H](O)C(O[C@@H]7OC[C@H](O)[C@@H](O)[C@@H]7O[C@@H]7OC(CO)C(O)[C@@H](O)[C@@H]7O)C6O[C@@H]6OC(CO)C(O)C(O)C6O)[C@@](C)(CO)[C@@H]5CC[C@]4(C)[C@]3(C)CC(O)[C@@]12CO (some centres undefined),3%,-25%,5,8%,-18,-5%
SMILES,Vif-APOBEC3G blk,Vif-APOBEC3F blk,IL-1B inflam inh,MCF10A rereplic,Giardia kill,SW480 rereplic
CCCCC[C@H](C)N1C[C@H](COCc2ccccc2)Oc2cc(N3CCC[C@H]3CO)ccc2S1(=O)=O,.,.,-55*,.,.,.
Cc1cc(C)n2nc(C(=O)N/N=C/c3c4ccccc4cc4ccccc34)nc2n1,?,?,-8,8.2µM*,10,?
CCN(c1ccccc1)S(=O)(=O)c1ccc(C(=O)Nc2nnc(-c3ccco3)o2)cc1,-9%,-9%,14,8%,-14,23µM*
CC(=O)Nc1ccc(NC(=O)CCc2ccc(C)o2)cc1,4%,-17%,-7,-6%,14,-1%
Cc1ccc(/C=C2\C(=O)ON=C2c2ccccc2)o1,3%,17%,0,-4%,-8,-5%
COC(=O)c1c(NC(=O)/C=C/C(=O)O)sc(C)c1-c1ccc(C)c(C)c1,-22%,-5%,-95*,16µM*,-17,?
CC(C)N(C(=O)Cn1cc(S(=O)(=O)Cc2ccc(C(F)(F)F)cc2)c2ccccc21)C(C)C,-2%,1%,.,.,.,.
O=C(C[N+]1(CC(O)c2ccccc2)CCCCC1)c1ccccc1 (centres undefined),4%,.,.,.,.,.
COc1ccc(/C=C2\C(=O)NCC(=O)N2Cc2ccccc2)cc1,?,-7%,26,?,2,16µM*
CCOC(=O)c1nc(C)n(-c2cc(OC)c(Cl)cc2Cl)n1,-1%,7%,-92*,-32%,8,-60%
CC(=O)NC(C(=O)c1ccccc1)C(=O)c1ccccc1,-5%,-1%,2,-73%,-8,0.52µM*
O=C(Cn1nc2c(cc1=O)CCCC2)Nc1ccccc1C(F)(F)F,1%,-13%,.,.,.,.
CN(C)CCCN(C(=O)c1ccco1)c1nc(-c2ccc(Cl)cc2)cs1,2%,5%,-54*,-2%,-13,-8%
CCOc1ccc(CSC2=NCCN2)cc1[N+](=O)[O-],-19%,-29%,-61*,?,1,?
Cc1ccc(N=CC=C2OC(C)(C)C(C)(C)O2)c(C)c1,-1%,-11%,-16,?,2,0%
CCOC(=O)N1CCN(S(=O)(=O)c2ccc(C(=O)NNc3nc4c(C)cc(C)cc4s3)cc2)CC1,-9%,-1%,109,?,-14,5.8µM*
C=CCN(c1ccccc1)S(=O)(=O)c1cccc(C(=O)NC2CCN(Cc3ccccc3)CC2)c1,-1%,-4%,-54*,?,-19,?
Cc1cc(C)c2[nH]c(=O)c(CN(CC3CCCO3)C(=S)Nc3ccccc3)cc2c1 (centres undefined),-1%,9%,16,5%,-7,-2%
